# Assay results published in the supplement of paper PMC8728848.
# This is one part of a sample in which the strongest signals are shown more often than they occur.
# B1: AMA (Arum maculatun) (protein)
# chain: MAKLLLLLLLPAIVGLAVPRSAAAVGSNYMLSGETLNTDGRLTNGELTLIMQVDCNLVLYHGGWQSNTANNGRDCKLTLTDFGELVIKSGTGSTVWSSGSKQSMKGNYAAVVHPEGRLVIYGPSVFKINPSGAGLNGLPLRNIPLTNNMLFSGQVLYGDGTLSARNHKLVMQGDCNMVLYGGKYGWQSNTHGNGKYCFAMLTHKGELVIRDDDFKSVWSSKSSSKQGDYVFILQDDSLAIIYGPAVFSTGSKKMISMVTN
# How the values were obtained:
# Experiment in all cases: glycan array binding signal (z-score within array); higher = stronger binding
# Details in all cases: glycan notation: IUPAC condensed, linker removed
# [1] = biological target: Fuc(a1-2)Gal(b1-3)GalNAc(b1-3)Gal
# How it was run: (§1)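 Columns mapping to the same glycan were averaged after glycan names were converted to IUPAC-condensed notation. The data come from 3228 arrays in the Consortium for Functional Glycomics database, limited to those with an available protein sequence. Binding is reported as a within-array Z-score averaged across arrays of one protein sequence and across linkers.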
# Fuc(a1-2)Gal(b1-3)GlcNAc = biological target: Fuc(a1-2)Gal(b1-3)GlcNAc
# How it was run: as §1
# [2] = biological target: Fuc(a1-2)Gal(b1-3)GlcNAc(b1-3)Gal(b1-4)Glc
# How it was run: as §1
# [3] = biological target: Fuc(a1-2)Gal(b1-3)GlcNAc6S
# How it was run: as §1
# Fuc(a1-2)Gal(b1-4)Glc6S = biological target: Fuc(a1-2)Gal(b1-4)Glc6S
# How it was run: as §1
# [4] = biological target: Fuc(a1-2)[Gal(a1-3)]Gal(b1-3)GalNAc
# How it was run: as §1
# [5] = biological target: Fuc(a1-2)[GalNAc(a1-3)]Gal(b1-3)GlcNAc(b1-6)GalNAc
# How it was run: as §1
# Fuc(a1-3)GlcNAc = biological target: Fuc(a1-3)GlcNAc
# How it was run: as §1
# Gal(a1-3)Gal(b1-3)GlcNAc = biological target: Gal(a1-3)Gal(b1-3)GlcNAc
# How it was run: as §1
# [6] = biological target: Gal(a1-3)Gal(b1-3)GlcNAc(b1-6)GalNAc
# How it was run: as §1
# [7] = biological target: Gal(a1-4)Gal(b1-3)GlcNAc(b1-2)Man(a1-3)[Gal(a1-4)Gal(b1-3)GlcNAc(b1-2)Man(a1-6)]Man(b1-4)GlcNAc(b1-4)GlcNAc
# How it was run: as §1
# Gal(a1-6)Glc = biological target: Gal(a1-6)Glc
# How it was run: as §1
# Gal(b1-3)Gal(b1-4)GlcNAc = biological target: Gal(b1-3)Gal(b1-4)GlcNAc
# How it was run: as §1
# [8] = biological target: Gal(b1-3)GlcNAc(b1-2)Man(a1-3)[Gal(b1-3)GlcNAc(b1-2)Man(a1-6)]Man(b1-4)GlcNAc(b1-4)GlcNAc
# How it was run: as §1
# [9] = biological target: Gal(b1-3)GlcNAc(b1-2)Man(a1-3)[GlcNAc(b1-4)][Gal(b1-3)GlcNAc(b1-2)Man(a1-6)]Man(b1-4)GlcNAc(b1-4)GlcNAc
# How it was run: as §1
# [10] = biological target: Gal(b1-3)GlcNAc(b1-3)Gal(b1-3)GlcNAc
# How it was run: as §1
# [11] = biological target: Gal(b1-3)[Neu5Ac(a2-6)]GlcNAc(b1-6)Gal(b1-4)Glc
# How it was run: as §1
# [12] = biological target: Gal(b1-4)GlcNAc(a1-6)Gal(b1-4)GlcNAc
# How it was run: as §1
# [13] = biological target: Gal(b1-4)GlcNAc(b1-2)Man(a1-3)Man(b1-4)GlcNAc(b1-4)GlcNAc
# How it was run: as §1
# [14] = biological target: Gal(b1-4)GlcNAc(b1-2)Man(a1-3)[Gal(b1-4)GlcNAc(b1-2)Man(a1-6)]Man(b1-4)GlcNAc(b1-4)GlcNAc
# How it was run: as §1
# [15] = biological target: Gal(b1-4)GlcNAc(b1-2)Man(a1-3)[Man(a1-6)]Man(b1-4)GlcNAc(b1-4)GlcNAc
# How it was run: as §1
# [16] = biological target: Gal(b1-4)GlcNAc(b1-3)Gal(b1-3)GalNAc
# How it was run: as §1
# [17] = biological target: Gal(b1-4)GlcNAc(b1-3)Gal(b1-4)GlcNAc(b1-3)GalNAc
# How it was run: as §1
# [18] = biological target: Gal(b1-4)GlcNAc(b1-3)Gal(b1-4)[Fuc(a1-3)]GlcNAc(b1-3)Gal(b1-4)[Fuc(a1-3)]GlcNAc
# How it was run: as §1
# [19] = biological target: Gal(b1-4)GlcNAc(b1-3)[Gal(b1-4)GlcNAc(b1-6)]Gal(b1-4)GlcNAc
# How it was run: as §1
# [20] = biological target: Gal(b1-4)GlcNAc(b1-3)[GlcNAc(b1-6)]Gal(b1-4)GlcNAc
# How it was run: as §1
# [21] = biological target: Gal(b1-4)GlcNAc(b1-6)[Gal(b1-3)]GalNAc
# How it was run: as §1
# Gal(b1-6)Gal = biological target: Gal(b1-6)Gal
# How it was run: as §1
# Gal3S(b1-3)GlcNAc = biological target: Gal3S(b1-3)GlcNAc
# How it was run: as §1
# Gal3S(b1-4)Glc = biological target: Gal3S(b1-4)Glc
# How it was run: as §1
binder,measurement,setting,value
B1,glycan array binding signal (z-score),[1],-0.21
same,glycan array binding signal (z-score),Fuc(a1-2)Gal(b1-3)GlcNAc,-0.176
same,glycan array binding signal (z-score),[2],-0.22
same,glycan array binding signal (z-score),[3],-0.207
same,glycan array binding signal (z-score),Fuc(a1-2)Gal(b1-4)Glc6S,-0.208
same,glycan array binding signal (z-score),[4],-0.211
same,glycan array binding signal (z-score),[5],-0.216
same,glycan array binding signal (z-score),Fuc(a1-3)GlcNAc,-0.221
same,glycan array binding signal (z-score),Gal(a1-3)Gal(b1-3)GlcNAc,-0.21
same,glycan array binding signal (z-score),[6],-0.216
same,glycan array binding signal (z-score),[7],5.86
same,glycan array binding signal (z-score),Gal(a1-6)Glc,-0.214
same,glycan array binding signal (z-score),Gal(b1-3)Gal(b1-4)GlcNAc,-0.208
same,glycan array binding signal (z-score),[8],3.15
same,glycan array binding signal (z-score),[9],-0.205
same,glycan array binding signal (z-score),[10],-0.207
same,glycan array binding signal (z-score),[11],-0.198
same,glycan array binding signal (z-score),[12],-0.215
same,glycan array binding signal (z-score),[13],-0.215
same,glycan array binding signal (z-score),[14],3.36
same,glycan array binding signal (z-score),[15],0.479
same,glycan array binding signal (z-score),[16],-0.219
same,glycan array binding signal (z-score),[17],-0.149
same,glycan array binding signal (z-score),[18],-0.209
same,glycan array binding signal (z-score),[19],-0.213
same,glycan array binding signal (z-score),[20],-0.227
same,glycan array binding signal (z-score),[21],-0.212
same,glycan array binding signal (z-score),Gal(b1-6)Gal,-0.208
same,glycan array binding signal (z-score),Gal3S(b1-3)GlcNAc,-0.209
same,glycan array binding signal (z-score),Gal3S(b1-4)Glc,-0.211
